Screens (PubChem)
Rows were chosen to be rich in hits. Some 19% of all compounds tested hit in one or more screens of this group.
HT1080NT lethal – kills 2HG-producing HT-1080-NT fibrosarcoma cells. AID 686970. HT-1080-NT fibrosarcoma viability, CellTiter-Glo ATP luminescence, 48 h. hit rate 1.6% among 360,000. Potency, µM (highest dose often 46.1 µM), for inactives: at the top dose activity, negative = less viability, most hits filed as cytotoxic;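 note: NT is the 2HG producing partner of a matched IDH1 knockdown line; potency is the fitted concentration of half-maximal effect; 0% = DMSO-treated cells and -100% = media-only wells without cells; nearly all actives have a fitted effect of over 55% in size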
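Viability of the 2HG-overproducing fibrosarcoma line after 48 hours of compound exposure at 37 degrees C was determined by luminescence with CellTiter-Glo, and concentration-effect curves were then fitted and categorized.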
TDP1 cell CPT – growth inhibition of DT40 Tdp1-/-;hTDP1 cells with camptothecin (screen for TDP1 inhibitors). chicken DT40 Tdp1-/-;hTDP1 cells + 20 nM CPT, ATP luminescence, 48 h. Potency, µM (titrated, usually from 46.2 µM), without a hit: at the highest dose activity change, negative = growth inhibition, most hits filed as inhibitors. hit rate 12% among 420,000. AID 686979; note: potency is the fitted concentration of half-maximal effect; nearly all actives have a fitted effect of over 55% in size
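Cell growth measured by CellTiter-Glo luminescence after a minimum 48 h, 37 C compound exposure with 20 nM CPT in Tdp1-knockout DT40 cells stably expressing hTDP1, seeded 400/well; qHTS titration format.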
ELG1 repair inh – ELG1-dependent DNA repair inhibition. HEK293T ELG1-luciferase reporter, luminescence, 16 h; DNA damage induced by 5-fluorouridine. Potency, µM (highest dose often 46.1 µM), inactives show at the highest dose activity change, negative = inhibition, hits mostly inhibitors. hit rate 2.3% among 330,000. AID 504467; note: potency is the fitted concentration of half-maximal effect; nearly all actives have a fitted effect of over 55% in size
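Step one: seed 2,000 cells per well. Step two: pin-transfer compound or DMSO alongside 5-fluorouridine. Step three: incubate 16 hr, 37 °C, 5% CO2. Step four: add ONE-Glo, wait 30 min, read luminescence.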
HT1080 IDH1KD tx – toxicity to HT-1080 IDH1 knockdown cells (counter line). HT-1080 IDH1 knockdown viability, ATP luminescence, 48 h. Potency, µM (highest dose often 46.1 µM), for inactives: at the top dose activity, negative = toxicity, hits mostly cytotoxic. hit rate 2% among 360,000;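 note: potency is the fitted concentration of half-maximal effect; 0% = DMSO wells and -100% = cell-free medium wells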
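Assay cells: HT-1080 with IDH1 knockdown, 750 per well, RPMI/5% FBS. Exposure: 48 h at 37 °C following 2 h pre-incubation. Read: CellTiter-Glo luminescence; fitted concentration-response, curve class assigned.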
DT40 TDP1 no CPT – qHTS for Inhibitors of human tyrosyl-DNA phosphodiesterase 1 (TDP1): qHTS in cells in absence of CPT; DT40 Tdp1-/- hTDP1 cells, no CPT, ATP luminescence, 48 h; Potency, µM (highest dose often 46.2 µM), inactives show at the top dose activity change, negative = growth inhibition, usual class: inhibitors; hit rate 15% among 420,000; note: potency is the fitted concentration of half-maximal effect; nearly all actives have a fitted effect of over 55% in size
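Compound effects on proliferation are scored in DT40 Tdp1-/-;hTDP1 cells in the absence of CPT. ATP levels (CellTiter-Glo luminescence) are recorded after a ≥48 hr, 37 °C incubation.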
IL1B secr inh – blocks inflammasome-driven IL-1 beta release; hit rate 4.7% among 360,000; AID 743279; activity change, % at 57.5 µM; THP-1 LPS/ATP IL-1B secretion, AlphaLISA, 16 h; active compounds read low; in the data active = activity change below about -50%; inconclusive = mostly about -30% to -49%
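Secreted IL-1B measured by AlphaLISA bead assay after 16 h compound exposure of THP-1 cells; compounds (final up to 57.5 uM) added 1 h before LPS (250 ng/mL) and ATP (1.25 mM) stimulation; lower signal means less secretion.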
Starred values were filed as active, the others as inactive; u = inconclusive; x = no result shown. Unless noted, calls come from the whole dose curve; as a rule, active = well fitted curve in the direction sought with a large enough effect; inconclusive = small, poorly fitted or top-dose-only effect, or another doubt; inactive = no such curve, though single readings can be large; an effect the other way counts as inactive or inconclusive. Unless noted, % is set by controls: 0 for no effect and ±100 for the full control effect.

SMILES	HT1080NT lethal	TDP1 cell CPT	ELG1 repair inh	HT1080 IDH1KD tx	DT40 TDP1 no CPT	IL1B secr inh
COc1ccc(N(CC(=O)NCCc2ccc(OC)c(OC)c2)S(=O)(=O)c2ccc(OC)c(OC)c2)cc1	14%	u	-2%	-8%	u	-7
CCN(CC)Cc1cc(C(C)=O)ccc1OCC(C)C	-9%	15%	-2%	-9%	0%	0
CC(C)Oc1c(Cl)cc(CNC(C)(C)CO)cc1Cl	0%	-25%	1%	0%	-17%	1
Cc1cc(C)nc(N2CCC(CNC(=O)CCc3ccccc3)CC2)n1	0%	u	-15%	11%	21µM*	33
COc1cc(CNCCO)ccc1OCCc1ccccc1	-19%	u	u	-23%	26µM*	-18
O=C1CCC[C@@H]2C[C@@]3(C[C@@H]4CCN1[C@H]24)Nc1ccccc1NC3=NC1CCCCC1	x	-26%	x	x	-25%	x
COc1cc(-c2c(NC(=O)c3ccco3)oc3c(C)cccc3c2=O)cc(OC)c1OC	-10%	-27%	-7%	-2%	18µM*	8
COc1cccc(OC)c1OCCCOc1ccc([N+](=O)[O-])cc1Cl	-5%	u	-9%	-7%	u	u
C/C(=N\Nc1cc(C)nc(-c2ccccc2O)n1)c1ccccc1	u	u	u	u	u	-68*
N#CCCn1c(=O)c(-c2cccc(C#N)c2)nc2cnc(N3CCOCC3)nc21	x	3%	x	x	0%	x
CC(=O)Nc1cccc(-c2ccnc3c2CC(C)(C(=O)Nc2ccccc2)O3)c1 (stereo unspecified)	-14%	-30%	x	0%	u	-22
C=CCN1C(=O)NC(c2ccccc2)(C(F)(F)F)S/C1=C(\C#N)c1nnc(N2CCOCC2)n1-c1ccccc1 (stereo unspecified)	-8%	u	-14%	-6%	u	u
CC1CCN(S(=O)(=O)N2CCC(C(=O)NCc3ccc(F)cc3Cl)CC2)CC1	-10%	-24%	x	0%	u	-24
CC(C)NC(=O)c1ccccc1NC(=O)Cc1ccc([N+](=O)[O-])cc1	-1%	8%	u	0%	1%	20
Cc1ccccc1NC(=O)c1ccc(Cl)c(S(=O)(=O)N2CCCCCC2)c1	x	u	x	x	16µM*	x
CCn1c(SCC(=O)Nc2nnc(C)s2)nc2c(c1=O)SC(C)C2 (stereo unspecified)	3%	-28%	-1%	0%	u	24
C(=C\c1ccccc1)/C=N/Nc1nc2ccccc2[nH]1	u	7.3µM*	u	u	7.3µM*	54
CCN(CC)C(=O)c1ccc(C(=O)c2c(C)cc(C)cc2C)cc1	-7%	18µM*	u	-12%	21µM*	-9
Cc1cccc(C)c1-c1ccc(CN2C(CC(C)C)C(=O)N(Cc3cn(CC4CCCCC4)nn3)CCS2(=O)=O)cc1 (stereo unspecified)	u	u	x	u	23µM*	-13
CCOC(=O)C1(CCCc2ccccc2)CCN(Cc2cnn(C)c2)CC1	-21%	u	u	-5%	u	-12
Cc1nc2cnc(N3CCN(C)CC3)nc2n(Cc2ccc(F)cc2)c1=O	x	-3%	x	x	-23%	x
COc1cccc(Cn2c(=O)cnc3cnc(N4CCOCC4)nc32)c1	x	-6%	x	x	u	x
COc1ccc2cc3c(N)nn(C(=O)Cc4ccccc4OC)c3nc2c1	-14%	9.2µM*	u	-17%	9.2µM*	-60*
COc1ccc(NC(=O)CCOc2ccccc2C)cc1S(=O)(=O)N1CCCCC1	-18%	29µM*	u	-3%	18µM*	-60*
Cc1ccc(Nc2cc(C)nc3nc(C)nn23)cc1	1%	0%	0%	12%	-4%	-20
CS(=O)(=O)N(Cc1ccc(Cl)cc1)c1ccc(C(=O)N2CCN(c3ccccc3)CC2)cc1	-17%	u	u	-14%	u	-51*
